Bioassay records deposited in PubChem by National Center for Advancing Translational Sciences (NCATS).
Compounds with a hit are over-represented: about 19% of the library has one in this group of screens.
SW480 rerep – A quantitative high throughput screen for small molecules that induce DNA re-replication in SW480 colon adenocarcinoma cells; SW480 DNA re-replication, Hoechst DNA content imaging, 48 h; Potency, µM (highest dose often 46.1 µM), for the others: top-dose re-replication activation, usual class: activators; actives 1.8% (n = 340,000); further: potency means the concentration at half of the fitted maximal effect; % of control where 0% means no effect; nearly all actives have a fitted effect of over 55% in size
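Hoechst fluorescence of nuclei (405 nm excitation, 500-530 nm emission) measured by plate-scanning imager after 48 hr compound exposure at 37 C; re-replication scored as increased number of nuclei with elevated intensity.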
DT40 TDP1 CPT – qHTS for Inhibitors of human tyrosyl-DNA phosphodiesterase 1 (TDP1): qHTS in cells in presence of CPT. actives 12% (n = 420,000). AID 686979, 2013. Potency, µM (series often up to 46.2 µM), without a hit: at the highest dose activity change, negative = growth inhibition, actives largely listed as inhibitors. chicken DT40 Tdp1-/-;hTDP1 cells + 20 nM CPT, ATP luminescence, 48 h; further: potency means the concentration at half of the fitted maximal effect; on the % scale 0 is the no-effect control and ±100 the full control effect; nearly all actives have a fitted effect of over 55% in size
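Cell growth measured by CellTiter-Glo luminescence after a minimum 48 h, 37 C compound exposure with 20 nM CPT in Tdp1-knockout DT40 cells stably expressing hTDP1, seeded 400/well; qHTS titration format.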
IL-1B inflam inh – qHTS for Inhibitors of Inflammasome Signaling: IL-1-beta AlphaLISA Primary Screen. actives 4.7% (n = 360,000). activity change, % at 57.5 µM. THP-1 LPS/ATP IL-1B secretion, AlphaLISA, 16 h; active compounds read low; in the data active means activity change below about -50%; inconclusive means mostly about -30% to -49%; further: on the % scale 0 is the no-effect control and ±100 the full control effect
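Secreted IL-1B measured by AlphaLISA bead assay after 16 h compound exposure of THP-1 cells; compounds (final up to 57.5 uM) added 1 h before LPS (250 ng/mL) and ATP (1.25 mM) stimulation; lower signal means less secretion.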
MCF10A rerep – A quantitative high throughput screen for small molecules that induce DNA re-replication in MCF 10a normal breast cells; MCF 10A DNA re-replication, Hoechst nuclear intensity, 48 h; Potency, µM (highest dose often 46.1 µM), without a hit: at the highest dose activity, positive = re-replication, usual class: activators; actives 2.9% (n = 350,000); further: potency means the concentration at half of the fitted maximal effect; % of control where 0% means no effect; nearly all actives have a fitted effect of over 50% in size
DT40 TDP1 no CPT – qHTS for Inhibitors of human tyrosyl-DNA phosphodiesterase 1 (TDP1): qHTS in cells in absence of CPT; actives 15% (n = 420,000); Potency, µM (series often up to 46.2 µM), inactives show top-dose activity change, negative = growth inhibition, most hits filed as inhibitors; DT40 Tdp1-/- hTDP1 cells, no CPT, ATP luminescence, 48 h; AID 686978, 2013; further: potency means the concentration at half of the fitted maximal effect; on the % scale 0 is the no-effect control and ±100 the full control effect; nearly all actives have a fitted effect of over 55% in size
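Stably hTDP1-transfected Tdp1-null chicken DT40 cells were treated with library compounds minus camptothecin and grown for at least 48 hr at 37 °C, after which cellular ATP was quantified by luminescence.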
Chronic BCR inh – qHTS Assay to Find Inhibitors of Chronic Active B-Cell Receptor Signaling; ABC-DLBCL IkBa-CBG/CBR reporter, luminescence ratio, 4 h; AID 493014, 2011; actives 0.05% (n = 340,000); Potency, µM (series often up to 46.1 µM), inactives show top-dose activity change, negative = inhibition, actives largely listed as inhibitors; active means well fitted inhibition curve with a large enough effect in the signal ratio, with a control signal flat, not every such curve was filed as active; inconclusive means small, poorly fitted or top-dose-only effect, or effect the other way, or a change in a side signal; the % refers to the signal ratio;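 further: potency means the concentration at half of the fitted maximal effect; plate controls were basal doxycycline-induced cells for no effect and cells given 10 µM MG132 for full effect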
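Concentration-response series (up to 46 uM) were applied to TMD8 dual-reporter cells for 4 h at 37C with doxycycline. Green/red ratio, after filter-overlap correction, defined %Activity; red signal alone was normalised to basal cells and zero luminescence.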
The depositor's hits bear a star; ? = inconclusive; · = not tested or not shown. Unless noted, the call rests on the fitted dose curve; in most records, active means well fitted curve in the direction sought with a large enough effect; inconclusive means small, poorly fitted or top-dose-only effect, or another doubt; inactive means no such curve, though single readings can be large; an effect the other way counts as inactive or inconclusive.

SMILES	SW480 rerep	DT40 TDP1 CPT	IL-1B inflam inh	MCF10A rerep	DT40 TDP1 no CPT	Chronic BCR inh
COc1ccc(CCNC(=O)C2(c3cccs3)CCOCC2)cc1	·	-25%	·	·	?	6%
O=C(Nc1nc2ccccc2n1CCOc1ccccc1)c1ccco1	?	15µM*	-16	5%	15µM*	-1%
COc1ccc(C2c3c(-c4c(C)cc(C)cc4O)n[nH]c3C(=O)N2Cc2ccco2)cc1 (stereo unspecified)	·	15µM*	·	·	16µM*	·
CC(=O)c1ccc(NC(=O)Cn2nc(C(F)(F)F)c3c2CCC3)cc1	·	-17%	·	·	-24%	·
OCCNc1nc(Nc2ccc(O)cc2)nc2ccccc12	11%	?	·	5%	?	?
CC1=C(C(=O)Nc2ccc(C)cc2C)C(c2ccc(Cl)cc2)n2nc(C(=O)OC(C)C)nc2N1 (stereo unspecified)	-10%	?	6	-5%	16µM*	1%
C[C@H]1CN([C@@H](C)CO)S(=O)(=O)c2ccc(Br)cc2O[C@H]1CN(C)S(=O)(=O)c1ccccc1F	·	3%	20	·	5%	·
CC(=O)N1CCc2cc(CNS(=O)(=O)c3ccc(Br)s3)ccc21	·	?	·	·	21µM*	·
Cc1ccccc1C(=O)N1CC(=O)Nc2ccc(F)cc2C1c1ccccc1 (stereo unspecified)	3%	20%	31	14%	1%	-10%
Cc1cccc(OC(C)C(=O)Nc2nonc2-c2ccc(Br)cc2)c1C (stereo unspecified)	·	26µM*	·	·	16µM*	·
COc1cc(C(=O)NCCc2cn3ccc(C)cc3n2)cc(OC)c1OC	-1%	?	107	7%	?	-11%
Cn1c(=O)c2nc(SCC(=O)Nc3cc(Cl)ccc3Cl)n(C)c2n(C)c1=O	·	?	·	·	?	-26%
COc1ccc(C(C(=O)NC2CCCC2)N(C(=O)c2snc(C(N)=O)c2N)c2cccc(O)c2)cc1 (stereo unspecified)	-2%	?	-4	7%	13µM*	-8%
COC(=O)C1=CN(c2ccc(F)cc2)C(N)=C(C#N)C1c1ccc(-c2ccccc2)cc1 (stereo unspecified)	·	7.3µM*	-18	·	5.8µM*	·
COc1ccc(N2CCN(C3CCCN(Cc4cccc(C(C)=O)c4)C3)CC2)cc1 (stereo unspecified)	-16%	-22%	3	23µM*	-2%	-1%
CCN(c1ccc(OC)cc1)S(=O)(=O)c1ccc2[nH]c(=O)ccc2c1	·	-15%	·	·	?	·
O=C(N/N=C\c1cccnc1)c1ccccc1O	14%	9%	-17	-2%	-5%	?
CC(=O)c1cc(-c2ccccc2)n(CC(=O)NC2CCCC2)c1C	-15%	-16%	-10	-2%	-20%	-1%
Cc1nnc(NC(=O)Nc2cccc(Cl)c2)s1	-6%	?	-6	-2%	13µM*	-18%
O=C(Nc1cccc(Cl)c1)Nc1nc(-c2ccccc2)cs1	6%	?	21	0.82µM*	?	6%
CCCCc1c(-c2ccccc2OC)ncn1C1CCCC1	·	18µM*	-18	·	10µM*	·
COc1ccc(S(=O)(=O)Nc2ccc(-c3ccc4nncn4n3)cc2)c(OC)c1	-6%	9.2µM*	-7	?	10µM*	-15%
CCN(CC(=O)NCc1cccs1)CC(=O)Nc1cccc(S(N)(=O)=O)c1	4%	-7%	-1	7%	22%	3%
CCN1c2ccccc2-c2nc(SCC(=O)Nc3cccc(C)c3C)ncc2S1(=O)=O	·	?	·	·	21µM*	·
O=C(NCCC1CCCCN1S(=O)(=O)c1ccc(F)cc1)C(=O)NCc1cccnc1 (stereo unspecified)	-3%	-14%	-10	9%	-13%	?
SMILES	SW480 rerep	DT40 TDP1 CPT	IL-1B inflam inh	MCF10A rerep	DT40 TDP1 no CPT	Chronic BCR inh
O=C1C=C(c2cnc3ccccc3c2)C[C@@H](c2ccc3c(c2)OCO3)C1	-8%	21µM*	?	?	?	?
Cc1ccc2nc(C)cc(Cl)c2c1	6%	2%	0	2%	23%	-3%
CCCCC(=O)NC(=S)Nc1cccc(NC(=O)c2ccco2)c1	-3%	-24%	-29	2%	-25%	-4%
CCn1c2ccccc2c2cc(NS(=O)(=O)c3ccccc3C)ccc21	?	?	13	?	21µM*	8%
COc1cc(N(C)C)c(OC)cc1/C=C1\C=Cc2ccccc21	·	?	·	·	13µM*	·
CC1(C)CC(=O)C(C(C2=C(O)CC(C)(C)CC2=O)c2ccc(Br)s2)C(=O)C1 (stereo unspecified)	?	13µM*	-96*	13µM*	7.3µM*	?
COC(=O)c1ccc(Cn2c(SCc3ccccc3)nc3ccncc32)cc1	·	?	·	·	21µM*	·
COc1ccc(CN2CCN(Cc3ccc4cc(F)ccc4n3)CC2CCO)c(C)c1C (stereo unspecified)	2%	16µM*	?	12%	?	-10%
O=C(c1ccco1)N1CCN(C(=O)c2cccs2)CC1	6.5µM*	5%	0	1.8µM*	-1%	?
COc1ccc(S(=O)(=O)Nc2cc3c4c(c2)CCC(=O)N4CCC3)cc1C	-4%	16µM*	20	13%	?	-14%
CNc1ccc(/C=C\CCCO)cn1	·	4%	21	·	11%	·
Cc1ccccc1C(=O)Nc1ccc(C(=O)N/N=C/c2ccc(O)cc2)cc1	-20%	?	-99*	?	?	-29%
